According to PubChem BioAssay (NCI):
This is part of a sample that, as a whole, favours compounds with a hit. Of some 79,000 tested, about 15% had one in any assay. Calls of active or inactive are those of the source. Cut-off read from the data, not from the text of the source: active = growth inhibition above about 70%; inactive = the rest.

What was measured:
[1] = NCI Yeast Anticancer Drug Screen. Data for the rad52 strain (AID 147);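 note: 0% = growth of vehicle-treated control cultures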; settings: S. cerevisiae rad52 mutant growth inhibition, hits give high values
Summary of the method: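 Read-out: growth inhibition versus vehicle-treated controls. Cells were a DNA repair-deficient yeast strain treated with compounds.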

[2] = NCI Yeast Anticancer Drug Screen. Data for the wt1 strain (AID 149);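 note: 0% = growth of vehicle-treated wt1 cultures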; settings: S. cerevisiae wt1 strain (SPY 50644) growth inhibition, hits give high values
Summary of the method: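 Yeast wt1 strain exposed to compounds; growth inhibition measured relative to vehicle-treated controls.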

[3] = NCI Yeast Anticancer Drug Screen. Data for the mgt1 strain (AID 153); settings: S. cerevisiae mgt1 mutant growth inhibition, hits give high values
Summary of the method: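 mgt1 yeast grown with test compound; read-out is growth inhibition versus vehicle-treated cultures.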

[4] = NCI Yeast Anticancer Drug Screen. Data for the rad50 strain (AID 155);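 note: 0% = growth of vehicle-only cultures of the same strain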; settings: S. cerevisiae rad50 strain growth inhibition, hits give high values
Summary of the method: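 Yeast carrying a defined DNA repair defect were exposed to test compounds, and growth was compared with vehicle-treated controls to give percent inhibition.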

[5] = NCI Yeast Anticancer Drug Screen. Data for the mec2-1 strain (AID 157); settings: S. cerevisiae mec2-1 strain, hits give high values
Summary of the method: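 Yeast mec2-1 mutant treated with compound. Readout: growth inhibition vs vehicle controls.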

[6] = NCI Yeast Anticancer Drug Screen. Data for the rad14 strain (AID 159);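 note: 0% = growth of vehicle-treated control cultures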; settings: S. cerevisiae rad14 strain growth inhibition, hits give high values
Summary of the method: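 Yeast cells carrying a defined DNA-repair defect were exposed to compounds, and growth inhibition was calculated relative to vehicle-treated control cultures.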

[7] = NCI Yeast Anticancer Drug Screen. Data for the sgs1 mgt1 strain (AID 161);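 note: 0% = growth of cultures given vehicle only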; settings: S. cerevisiae sgs1 mgt1 strain, hits give high values
Summary of the method: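 Read-out: growth inhibition vs vehicle controls. Cells: mutant yeast strain deficient in DNA damage repair.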

[8] = NCI Yeast Anticancer Drug Screen. Data for the CLN2oe strain (AID 163);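 note: 0% = growth of vehicle-only control cultures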; settings: S. cerevisiae CLN2oe strain, hits give high values
Summary of the method: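 Read-out: yeast growth inhibition, expressed relative to vehicle-only controls. The strain bears an engineered cell-cycle alteration.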

[9] = NCI Yeast Anticancer Drug Screen. Data for the bub3 strain (AID 167); settings: S. cerevisiae bub3 mutant strain, hits give high values
Summary of the method: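 Compounds were applied to a genetically altered yeast strain carrying a cell-cycle control defect. Growth inhibition was scored against vehicle-treated controls.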

[10] = NCI Yeast Anticancer Drug Screen. Data for the wt2 strain (AID 169);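 note: 0% = growth of vehicle-treated yeast cultures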; settings: S. cerevisiae wt2 strain growth inhibition, hits give high values
Summary of the method: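 Read-out: growth inhibition versus vehicle-treated control cultures after compound exposure of the yeast strain.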

[11] = NCI Yeast Anticancer Drug Screen. Data for the mlh1 strain (AID 171);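 note: 0% = growth of vehicle-treated control cultures of the same strain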; settings: S. cerevisiae mlh1 strain growth inhibition, hits give high values
Summary of the method: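 Read-out: growth inhibition versus vehicle controls. Strain: engineered yeast with a defined DNA repair or cell cycle defect, compound-treated.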

[12] = NCI Yeast Anticancer Drug Screen. Data for the mlh1 rad18 strain (AID 175); settings: S. cerevisiae mlh1 rad18 strain growth inhibition, hits give high values
Summary of the method: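 Yeast w/ defined DNA-repair lesions; compound exposure; growth vs vehicle controls → % inhibition.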

[13] = NCI Yeast Anticancer Drug Screen. Data for the rad18 strain (AID 177); settings: S. cerevisiae rad18 mutant growth inhibition, hits give high values
Summary of the method: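 Readout: growth inhibition vs vehicle controls. Cells: genetically altered yeast strain, DNA repair defect.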

[14] = NCI Yeast Anticancer Drug Screen. Data for the cln2 rad14 strain (AID 165);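 note: 0% = growth equal to vehicle treated cultures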; settings: S. cerevisiae cln2 rad14 strain, hits give high values
Summary of the method: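 cln2 rad14 yeast strain; compound exposure; growth inhibition read vs vehicle controls.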

[15] = NCI Yeast Anticancer Drug Screen. Data for the sgs1 strain (AID 173);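 note: 0% = growth of vehicle-only control cultures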; settings: S. cerevisiae sgs1 mutant, hits give high values
Summary of the method: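 Read-out: yeast growth inhibition relative to vehicle controls, following compound exposure of a strain with a defined DNA repair/cell cycle alteration.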

[16] = at 5.0 µM (retest, dose inferred, filed as 0.5)
[17] = at 50.0 µM (retest, dose inferred, filed as 5.0)

Measured: growth inhibition

COc1ccc(C2c3cc4c(cc3OC(C)(O)C2C)OCO4)c(OC)c1 (stereo not drawn)
active: [1]; at 100.0 µM 96% | [2]; at 100.0 µM 83% | [3]; at 100.0 µM 89% | [4]; at 50.0 µM 95.5% | [4]; at 100.0 µM 98% | [5]; at 50.0 µM 94% | [5]; at 100.0 µM 94% | [6]; at 100.0 µM 98% | [7]; [17] 70% | [7]; at 50.0 µM 84.5% | [8]; at 100.0 µM 82% | [9]; at 100.0 µM 95% | [10]; at 100.0 µM 97% | [11]; at 100.0 µM 96% | [12]; [17] 81% | [12]; at 50.0 µM 93.5% | [13]; at 100.0 µM 97%
inactive: [1]; at 1.2 µM -1% | [1]; at 3.7 µM 1% | [1]; at 11.0 µM 3% | [1]; at 33.0 µM 10% | [2]; at 1.2 µM -1% | [2]; at 3.7 µM 3% | [2]; at 11.0 µM -2% | [2]; at 33.0 µM -2% | [3]; at 1.2 µM -5% | [3]; at 3.7 µM -6% | [3]; at 11.0 µM -4% | [3]; at 33.0 µM -2% | [4]; at 1.2 µM 0% | [4]; at 3.7 µM 1% | [4]; [16] 2% | [4]; at 11.0 µM 0% | [4]; at 33.0 µM 9% | [4]; [17] 66% | [5]; at 1.2 µM 3% | [5]; at 3.7 µM 8% | [5]; [16] 4% | [5]; at 11.0 µM 9% | [5]; at 33.0 µM 15% | [5]; [17] 63% | [6]; at 1.2 µM -3% | [6]; at 3.7 µM -4% | [6]; at 11.0 µM -4% | [6]; at 33.0 µM 1% | [7]; [16] 4% | [8]; at 1.2 µM -6% | [8]; at 3.7 µM -12% | [8]; at 11.0 µM -2% | [8]; at 33.0 µM 4% | [9]; at 1.2 µM -4% | [9]; at 3.7 µM -1% | [9]; [16] -4% | [9]; at 11.0 µM 1% | [9]; at 33.0 µM 6% | [9]; [17] 67% | [9]; at 50.0 µM 43% | [10]; at 1.2 µM -2% | [10]; at 3.7 µM 0% | [10]; at 11.0 µM -2% | [10]; at 33.0 µM 1% | [11]; at 1.2 µM 3% | [11]; at 3.7 µM 2% | [11]; at 11.0 µM 3% | [11]; at 33.0 µM 6% | [12]; [16] -6% | [13]; at 1.2 µM 1% | [13]; at 3.7 µM -2% | [13]; at 11.0 µM 1% | [13]; at 33.0 µM 15%

O=C(c1ccc(Cl)cc1Cl)C(Cl)Cl
inactive: [1]; at 1.2 µM 4% | [1]; at 3.7 µM 0% | [1]; at 11.0 µM 14% | [2]; at 1.2 µM -1% | [2]; at 3.7 µM -6% | [2]; at 11.0 µM 3% | [2]; at 33.0 µM 56% | [3]; at 1.2 µM -21% | [3]; at 3.7 µM -34% | [3]; at 11.0 µM -13% | [3]; at 33.0 µM 68% | [4]; at 1.2 µM 11% | [4]; at 3.7 µM 11% | [4]; [16] 46% | [4]; at 11.0 µM 13% | [5]; at 1.2 µM -22% | [5]; at 3.7 µM -24% | [5]; [16] 40% | [5]; at 11.0 µM -9% | [6]; at 1.2 µM -17% | [6]; at 3.7 µM -25% | [6]; at 11.0 µM -15% | [6]; at 33.0 µM 53% | [7]; [16] 13% | [8]; at 1.2 µM -11% | [8]; at 3.7 µM -8% | [8]; at 11.0 µM -13% | [8]; at 33.0 µM 18% | [14]; [16] 68% | [14]; at 50.0 µM 53.6% | [9]; at 1.2 µM -20% | [9]; at 3.7 µM -11% | [9]; [16] -4% | [9]; at 11.0 µM 3% | [10]; at 1.2 µM -8% | [10]; at 3.7 µM -7% | [10]; at 11.0 µM 16% | [11]; at 1.2 µM -10% | [11]; at 3.7 µM 3% | [11]; at 11.0 µM 20% | [15]; at 1.2 µM -14% | [15]; at 3.7 µM -14% | [15]; at 11.0 µM 14% | [12]; [16] 34% | [13]; at 1.2 µM -30% | [13]; at 3.7 µM -34% | [13]; at 11.0 µM -1%
active: [1]; at 33.0 µM 74% | [1]; at 100.0 µM 98% | [2]; at 100.0 µM 98% | [3]; at 100.0 µM 99% | [4]; at 33.0 µM 79% | [4]; [17] 84% | [4]; at 50.0 µM 83.8% | [4]; at 100.0 µM 98% | [5]; at 33.0 µM 81% | [5]; [17] 82% | [5]; at 50.0 µM 85.5% | [5]; at 100.0 µM 98% | [6]; at 100.0 µM 98% | [7]; [17] 99% | [7]; at 50.0 µM 83.8% | [8]; at 100.0 µM 98% | [14]; [17] 98% | [9]; at 33.0 µM 80% | [9]; [17] 96% | [9]; at 50.0 µM 88.8% | [9]; at 100.0 µM 97% | [10]; at 33.0 µM 71% | [10]; at 100.0 µM 98% | [11]; at 33.0 µM 83% | [11]; at 100.0 µM 99% | [15]; at 33.0 µM 80% | [15]; at 100.0 µM 98% | [12]; [17] 75% | [12]; at 50.0 µM 88.5% | [13]; at 33.0 µM 76% | [13]; at 100.0 µM 98%
